Experimental data: PubChem BioAssay (EPA / NIEHS)
Active and inactive are the calls of the source. How the source made its calls: active means hit-call score of the fitted dose curve at least 0.9, where 1 is the maximum; inactive means score below 0.9.

Read-out: Collagen I, COL1A1 (gene 1277)
Experiment: BSK_hDFCGF_CollagenI: BioMAP Diversity Plus: hDFCGF Assay for Collagen I Biomarker Activity (AID 2284250)
Details: primary human foreskin fibroblasts
Description: BSK_hDFCGF is a cell-based, multiplexed-readout assay that uses foreskin fibroblast, a human skin primary cell, with measurements taken at 24 hours after chemical dosing in a 96-well plate.BSK_hDFCGF_CollagenI is an assay component measured in the BSK_hDFCGF assay. It measures Collagen I antibody related to regulation of gene protein expression using ELISA technology.Data from the assay component BSK_hDFCGF_CollagenI was analyzed at the endpoint, BSK_hDFCGF_CollagenI, in the positive analysis fitting direction relative to DMSO as the negative control and baseline of activity. Using a type of binding reporter, gain or loss-of-signal activity can be used to understand protein changes. To generalize the intended target to other relatable targets, this assay endpoint is annotated to the 'cell adhesion molecules' intended target family, where the subfamily is 'collagen'.
The levels of cell surface (or secreted, indicated by the prefix "s") biomarker endpoints were measured by ELISA. Overt cytotoxicity to cells in confluent adherent cultures (all systems other than the BT system) was assessed by measuring total protein levels using sulforhodamine B (SRB) staining in parallel cultures at the time of biomarker measurements, indicated as SRB endpoints. For proliferation assays for adherent cell types, individual cell types are cultured at sub-confluence and relative cell numbers quantified by SRB staining at time points optimized for each system (48 h: 3C and CASM3C systems; 72 h: BT and HDF3CGF systems; 96 h: SAg system). SRB was performed by staining cells with 0.1% SRB after fixation with 10% TCA and reading wells at 560 nm.Viability and proliferation of PBMC (T cells) was quantified by Alamar Blue reduction for the SAg and BT systems. For PBMC viability (referred to as PBMC Cytotoxicity within the assay endpoint names), cells were plated (75,000/well in a 96-well plate) and then chemical samples added for 1 h before addition of activators, SEB and TSST-1 (20 ng/mL final concentration each). Cells were incubated for 90 h. Then, Alamar Blue (20 uL/well) (Invitrogen, Cat DAL1100) was added for 6 h, and the plates were read with a fluorescence microplate reader at 546/580 nm (excitation/emission). For PBMC proliferation, cells were plated and activated as above but incubated for only 16 h prior to addition of Alamar Blue. Plates were read after 6 h.

| Compound | outcome |
| --- | --- |
| CC(=O)c1ccc(C)cc1 | inactive |
| C=C(C)C(=O)OCCC(F)(F)C(F)(F)C(F)(F)C(F)(F)C(F)(F)C(F)(F)C(F)(F)C(F)(F)F | inactive |
| CCCCN(CCO)CCO | inactive |
| CC(C)(CO)CO | inactive |
| OCC(F)(OC(F)(F)C(F)(OC(F)(F)C(F)(F)C(F)(F)F)C(F)(F)F)C(F)(F)F (stereo not drawn) | inactive |
| CC(C)CCCC(C)(C)O | inactive |
| C=C(F)C(=O)OC(C(F)(F)F)C(F)(F)F | inactive |
| CCCO[Si](OCCC)(OCCC)OCCC | inactive |
| O=C(O)C(F)(F)OC(F)(F)C(F)(F)OC(F)(F)C(F)(F)C(F)(F)C(F)(F)F | inactive |
| c1ccc(OCCOc2ccccc2)cc1 | inactive |
| O=C(O)C(F)(F)C(F)(F)C(F)(F)C(F)(F)C(F)(F)C(F)(F)C(F)(F)C(F)F | inactive |
| O=S(=O)(O)C(F)(F)C(F)(F)OC(F)(F)C(F)(F)F | inactive |
| CCn1cc(C(=O)O)c(=O)c2ccc(C)nc21 | inactive |
